A selection: hits, their analogues and other compounds. The true share with any hit is near 3.9%.
Anthrax LF prot – inhibitors of Bacillus anthracis lethal factor protease; 360,000 tested, 0.12% active; multiplex microsphere protease cleavage assay, LF; inhibition, % at 10 µM; P15917; also: plate controls were buffer without enzyme for full effect and enzyme alone for no effect
Target sequence (P15917 whole entry, looked up): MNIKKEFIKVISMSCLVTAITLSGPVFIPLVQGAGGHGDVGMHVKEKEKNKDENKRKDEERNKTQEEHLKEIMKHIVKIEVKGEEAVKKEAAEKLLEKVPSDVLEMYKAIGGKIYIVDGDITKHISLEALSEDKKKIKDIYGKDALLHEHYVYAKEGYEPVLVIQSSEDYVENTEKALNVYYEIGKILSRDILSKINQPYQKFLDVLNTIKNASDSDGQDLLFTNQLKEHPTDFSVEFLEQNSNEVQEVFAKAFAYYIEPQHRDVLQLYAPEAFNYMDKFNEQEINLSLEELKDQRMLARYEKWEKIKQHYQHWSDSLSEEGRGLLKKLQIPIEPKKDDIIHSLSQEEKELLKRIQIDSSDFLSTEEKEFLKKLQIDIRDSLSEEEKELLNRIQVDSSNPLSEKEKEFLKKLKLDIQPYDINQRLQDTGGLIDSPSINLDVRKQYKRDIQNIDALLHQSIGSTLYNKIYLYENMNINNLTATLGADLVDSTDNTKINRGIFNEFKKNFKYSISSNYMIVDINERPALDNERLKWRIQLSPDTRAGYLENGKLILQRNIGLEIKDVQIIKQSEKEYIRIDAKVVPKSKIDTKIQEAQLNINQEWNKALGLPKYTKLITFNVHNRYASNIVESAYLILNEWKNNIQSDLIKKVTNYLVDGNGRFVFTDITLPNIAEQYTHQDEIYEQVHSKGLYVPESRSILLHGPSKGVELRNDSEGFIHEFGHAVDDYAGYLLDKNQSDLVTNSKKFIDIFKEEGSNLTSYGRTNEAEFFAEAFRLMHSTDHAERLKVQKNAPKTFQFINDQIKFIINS
BoNT A protease – inhibitors of Botulinum neurotoxin A light chain protease; multiplex microsphere protease substrate cleavage, flow cytometry; inhibition, % at 10 µM; 360,000 tested, 0.17% active; also: plate controls were buffer without enzyme for full effect and enzyme alone for no effect
VHR inh abs – blocks human VHR1 dual specificity phosphatase. P51452. recombinant VHR phosphatase, pNPP absorbance. inhibition, % at 13.3 µM. AID 1654. 290,000 tested, 0.52% active; in the data active = inhibition above about 50%
BoNT-F LC inh – blocks Botulinum neurotoxin F light chain protease; Multiplex microsphere protease cleavage assay, flow cytometry; inhibition, % at 10 µM; 360,000 tested, 0.22% active; AID 588497; in the data active = inhibition above about 35%, passing the limit was not always enough; inconclusive = no clear call, values can overlap the other calls; also: plate controls were buffer without enzyme for full effect and enzyme alone for no effect
Autofluor counter – counter-screen for toxin protease inhibitors: compound fluorescence | compound autofluorescence counterscreen, microsphere flow cytometry; stronger effect = higher value | fluorescence intensity (test concentration not listed) | 360,000 tested, 3.1% active | AID 624483; in the data active = fluorescence intensity above about 16000; inconclusive = no clear call, values can overlap the other calls
3CLpro inhibitor – SARS-CoV 3CLpro protease inhibition; P0C6X7; inhibition, % at 6 µM; recombinant SARS-CoV 3CLpro, quenched FRET peptide cleavage; 290,000 tested, 0.14% active; in the data active = inhibition above about 12%
* hit, by the source's call; ? = inconclusive; . = no result given. Rule as the data show it, unless noted: active = inhibition above about 30%; inconclusive = no clear call, values can overlap the other calls; inactive = below that.

SMILES	Anthrax LF prot	BoNT A protease	VHR inh abs	BoNT-F LC inh	Autofluor counter	3CLpro inhibitor
O=C(c1cc(Cl)ccc1Cl)N1CCc2ccccc21	-11	5	17	?	3260	6
CC(C)(C)c1ccc(C(=O)NCc2nnc(SCC(=O)N3CCCC3)o2)cc1	10	0	.	0	3979	.
O=C(Nc1ccc(-c2cn3ccsc3n2)cc1)c1ccc(F)c(S(=O)(=O)N2CCOCC2)c1	-6	-2	-11	-3	19935*	-6
CCC(C)NC(=O)c1ccccc1NC(=O)CN(c1ccc(OC)cc1)S(C)(=O)=O (stereo not given)	0	0	21	-1	23469*	-4
CCn1c(CSc2nc3ccccc3s2)nnc1SCC(N)=O	0	-2	7	-3	20063*	-2
NC(=O)[C@@H]1CCCN1Cc1c(C(=O)N2CCc3ccccc3C2)nc2ccc(Cl)cn12	0	2	20	4	5162	1
COc1ccccc1C(=O)C1Nc2ccccc2-c2nnc(SC)nc2O1 (stereo not given)	2	4	13	7	21854*	0
CCN(CC(=O)Nc1c(F)cccc1F)C(=O)c1ccc2c(c1)C(=O)N(c1ccccc1C)C2=O	3	0	.	11	3801	.
CC1CC(C)CN(C(=O)C(C)N2CCN(S(=O)(=O)c3ccc(Br)s3)CC2)C1 (stereo not given)	5	0	.	-6	3937	.
CC(C)CCNC(=O)CN(C(=O)Cn1nnc(-c2ccccc2F)n1)c1cccc2c1CCCC2	-10	4	-2	7	20259*	5
COC(=O)c1ccccc1NC(=O)c1cc2nc(C3CC3)cc(C(F)(F)F)n2n1	-2	-4	10	-3	21329*	1
CC(=O)NCc1ccc(S(=O)(=O)NC(C(=O)O)C(C)C)cc1 (stereo not given)	1	-1	10	5	5208	-4
Cc1c2c(nc3c(C(=O)NC4CC4)cnn13)CCCC2	-7	5	3	6	21129*	-6
COc1ccc(C)cc1NC(=O)CSc1nnc(-c2ccccn2)n1Cc1ccco1	-1	?	13	-8	21479*	6
Cc1cccc(C)c1-n1nnnc1C(c1ccnc2ccccc12)N(C)Cc1ccc(Cl)c(Cl)c1 (stereo not given)	-2	0	.	1	4369	.
COc1ccc(Cc2nnc(SCC(=O)NCCc3ccccc3)o2)cc1	-1	?	23	-7	21339*	4
C=CCNC(=O)Cc1ccc(S(=O)(=O)N2CCOCC2)s1	0	-1	.	-9	8884	.
COc1ccc(NC(=O)c2sc(=O)n(Cc3ccccc3C#N)c2C)cc1OC	-12	-1	.	-11	5434	.
CC#CCCCC(=O)Nc1cc(OC)nc(OC)n1	-1	2	8	4	22745*	-2
CC(Oc1ccccc1F)c1nnc(SCC(=O)Nc2ccc(N3CCOCC3)cc2)o1 (stereo not given)	-7	-1	.	-14	3659	.
COc1cc2nc(SCC(=O)NCc3ccco3)n(Cc3ccc(Cl)cc3)c(=O)c2cc1OC	-2	?	13	-2	23649*	-2
O=C(NCC1CCCO1)C1CCCN(Cc2cnn(-c3ccccc3)c2-n2cccc2)C1 (stereo not given)	0	0	-6	3	2832	-9
CCc1cccc2sc(N3CCN(C(=O)c4ccc([N+](=O)[O-])o4)CC3)nc12	4	2	.	7	4774	.
COC(=O)C1CC(C(=O)OC)C2C(C(=O)OC)CC(C(=O)OC)C12 (stereo not given)	0	-1	.	4	2860	.
O=C(NCc1ccco1)c1cccn2c(=O)c3cc4ccccc4cc3nc12	.	.	47	.	.	-4
SMILES	Anthrax LF prot	BoNT A protease	VHR inh abs	BoNT-F LC inh	Autofluor counter	3CLpro inhibitor
O=C1C2C3C=CC(C3)C2C(=O)N1CC1CCCO1 (stereo not given)	1	?	-2	-1	20157*	-3
Cc1ccc(NS(=O)(=O)c2ccc(Cl)c(NC(=S)NC(=O)C3CCCCC3)c2)cc1Cl	0	-1	-11	-3	2556	3
Cc1c(CCO)c(=O)n(C)n1C(=O)c1ccc(F)cc1	-2	0	24	4	5409	-4
CC1(C(=O)NC2CCCC2)CCC(=O)N1Cc1ccccc1 (stereo not given)	-3	?	11	0	23334*	0
O=C(c1noc2c1CCCCC2)N1CCN(C(c2ccccc2)c2ccccc2)CC1	8	-1	.	-3	5114	.
CCc1ccc(N(C(=O)Cc2cccs2)C(C(=O)NC2CCCCC2)c2cn(C)nc2C)cc1 (stereo not given)	-1	?	1	-2	23253*	3
CCOC(=O)c1ccc(NC(=O)Nc2ccc(S(N)(=O)=O)cc2)cc1	0	-5	-12	-8	24361*	-2
COc1cccc(Nc2nc3cc(C)ccc3cc2C)c1	-6	0	.	-4	3757	.
Cc1ccc(NC(=O)Cc2nnc(SCC(=O)c3ccc(Br)cc3)n2C)cc1	-6	0	-4	2	21836*	1
OC1(CNCc2cn[nH]c2-c2cc3ccccc3o2)CCCCC1	1	1	20	-4	4506	-5
CN=c1scc(-c2ccc(F)cc2)n1/N=C/c1ccc(O)c(O)c1	-3	0	4	-7	2665	4
COC(=O)c1ccccc1OP1(=O)COc2ccccc2OC1	-1	?	17	-3	22712*	1
COc1c[nH]n(-c2ccccc2)c(=O)c1=O	0	0	.	3	6132	.
CCCOP(=O)(c1ccc(N(C)C)cc1)C(O)c1cccnc1 (stereo not given)	-1	-1	10	-4	19815*	1
Cc1cc2c(c(=O)n1CCCn1ccnc1)C(c1ccco1)C(C#N)=C(N)O2 (stereo not given)	0	1	25	0	22337*	0
COc1ccc(S(=O)(=O)NCCSCc2ccco2)cc1OC	0	0	0	-16	4310	1
COc1cc2[nH]c(=S)n(NC(=O)c3ccccc3)c(=O)c2cc1OC	0	-1	30	0	16796*	-3
Cc1ccc2[nH]c(=O)c(CN(CCCN3CCOCC3)C(=O)NC3CCCCC3)cc2c1	-1	?	19	-2	22874*	-7
COc1cc(OC)cc(-c2nnc(SCc3cccnc3)o2)c1	-2	0	-3	7	9140	-1
CCSc1nnc(-c2ccccc2N)c(=O)[nH]1	-4	0	2	-1	23571*	-11
CCOC(=O)N1CCN(C2CCCN(C(=O)c3cccc(N(C)C)c3)C2)CC1 (stereo not given)	-1	1	40	9	5349	-1
O=C1N/C(=N\N=C\c2ccc3ncccc3c2)SC1Cc1ccc(SC(F)F)cc1 (stereo not given)	1	?	6	4	20635*	-2
Cc1ccc(Cn2ccc(NC(=O)c3cc(-c4ccc5c(c4)OCO5)on3)n2)cc1	3	0	26	2	10162	6
Cc1ccc(-c2csc3ncnc(SCC(=O)Nc4nnc(C)s4)c23)cc1	-3	?	-5	4	21425*	6
